# G9a inh: blocks human histone lysine methyltransferase G9a. 350,000 tested, 8.8% active. G9a H3K9 monomethylation, AlphaScreen, 2 h. AID 504332. Q96KQ7. Potency, µM (titrated, usually from 102 µM), for the others: at the top dose activity, negative = inhibition, hits mostly inhibitors; also: % is scaled to controls: 0 for no effect and ±100 for the full control effect; nearly all actives have a fitted effect of over 75% in size
#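 Enzyme 20 nM + cpd, 15 min RT; add b-H3K9 pep 500 nM / SAM 20 uM; 2 h RT; anti-H3K9me1 Ab 0.5 ug/mL + SA donor / anti-rabbit acceptor beads 20 ug/mL each, 10 min; AlphaScreen read.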
# BAZ2B block: inhibitors of human BAZ2B bromodomain | Q9UIF8 | AlphaScreen BAZ2B-H3K14Ac peptide displacement | Potency, µM (doses to about 114 µM), inactives show at the highest dose activity change, negative = inhibition, actives largely listed as inhibitors | 360,000 tested, 4.4% active; also: % is scaled to controls: 0 for no effect and ±100 for the full control effect; nearly all actives have a fitted effect of over 60% in size
#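 AlphaScreen luminescence quantifies BAZ2B engagement of H3K14Ac peptide; the protein and biotinylated peptide are both at 50 nM final, buffer PBS pH 7.4 with 0.01% Tween-20, all steps at room temperature.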
# JMJD2A Tudor inh: JMJD2A Tudor domain (human) inhibition; Potency, µM (highest dose often 114 µM), for inactives: top-dose activity change, negative = inhibition, usual class: inhibitors; 390,000 tested, 4.4% active; AlphaScreen JMJD2A-Tudor / H3K4me3 peptide binding; AID 504339; also: % is scaled to controls: 0 for no effect and ±100 for the full control effect; nearly all actives have a fitted effect of over 50% in size
# Target sequence (O75164 whole entry, looked up, the tested form may be a part): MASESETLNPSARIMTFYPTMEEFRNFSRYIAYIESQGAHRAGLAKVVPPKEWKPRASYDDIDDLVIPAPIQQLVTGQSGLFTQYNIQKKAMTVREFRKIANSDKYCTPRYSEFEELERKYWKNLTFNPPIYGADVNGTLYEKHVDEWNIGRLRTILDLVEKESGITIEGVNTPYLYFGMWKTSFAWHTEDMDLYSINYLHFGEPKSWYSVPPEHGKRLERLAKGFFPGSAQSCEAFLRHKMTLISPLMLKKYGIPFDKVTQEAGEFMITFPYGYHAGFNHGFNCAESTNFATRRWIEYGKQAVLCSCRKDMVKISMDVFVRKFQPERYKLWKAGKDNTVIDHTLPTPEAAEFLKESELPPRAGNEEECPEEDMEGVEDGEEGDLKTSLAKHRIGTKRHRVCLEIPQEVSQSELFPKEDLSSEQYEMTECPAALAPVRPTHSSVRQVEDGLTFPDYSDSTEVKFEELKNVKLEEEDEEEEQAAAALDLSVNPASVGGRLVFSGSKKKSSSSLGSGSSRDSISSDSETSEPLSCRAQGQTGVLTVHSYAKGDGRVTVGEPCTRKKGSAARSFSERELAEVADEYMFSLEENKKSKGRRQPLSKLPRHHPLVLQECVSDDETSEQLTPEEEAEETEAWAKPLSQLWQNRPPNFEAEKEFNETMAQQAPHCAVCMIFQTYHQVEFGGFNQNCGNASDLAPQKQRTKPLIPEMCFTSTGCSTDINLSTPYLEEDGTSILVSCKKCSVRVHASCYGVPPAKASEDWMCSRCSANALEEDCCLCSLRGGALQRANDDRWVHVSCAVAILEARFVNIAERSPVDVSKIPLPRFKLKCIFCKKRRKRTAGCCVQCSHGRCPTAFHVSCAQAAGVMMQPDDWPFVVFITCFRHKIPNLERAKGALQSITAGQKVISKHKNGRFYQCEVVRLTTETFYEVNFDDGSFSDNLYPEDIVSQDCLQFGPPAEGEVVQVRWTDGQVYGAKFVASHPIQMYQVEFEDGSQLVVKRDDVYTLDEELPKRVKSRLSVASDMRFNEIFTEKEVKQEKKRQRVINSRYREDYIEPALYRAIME
# ALOX12 inh: inhibitors of human 12S-lipoxygenase ALOX12. P18054. purified 12hLO, xylenol orange hydroperoxide absorbance. Potency, µM (top dose mostly 108 µM), without a hit: top-dose activity change, negative = inhibition, actives largely listed as inhibitors. 580,000 tested, 1.1% active. AID 1671190; also: % is scaled to controls: 0 for no effect and ±100 for the full control effect
#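 Hydroperoxide product was detected by ferrous iron/xylenol orange as the 573 to 405 nm absorbance ratio. Arachidonic acid at 40 uM (final) was turned over for 30 min at room temperature by 150 nM human 12hLO, pH 7.0 Hepes buffer, after 15 min compound preincubation.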
# Sfp PPTase inh: Sfp phosphopantetheinyl transferase inhibition; Q9F4F7; Biochemical Sfp PPTase activity, qHTS; Potency, µM, without a hit: largest response in the series, negative = inhibition, most hits filed as inhibitors; 310,000 tested, 3.5% active; AID 1490;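 also: the enzyme is Sfp with the accession as filed and its product quenches rhodamine fluorescence; 0% = enzyme reaction without inhibitor and -100% = no enzyme wells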
#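 Buffer: 50 mM Hepes-Na pH 7.6, 10 mM MgCl2, 0.01% Nonidet P-40, 0.01% BSA. Enzyme 15 nM, pre-exposed to compound 15 min; substrates then added and fluorescence change tracked over 30 min.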
# HP1b chromo inh: HP1-beta chromodomain-methylated histone interaction inhibition; AlphaScreen HP1-beta / biotin-H3K9me3 peptide binding; Potency, µM (titrated, usually from 114 µM), for inactives: at the highest dose activity change, negative = inhibition, most hits filed as inhibitors; 390,000 tested, 0.56% active; AID 540317; also: nearly all actives have a fitted effect of over 70% in size
#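 Compound inhibition of the preformed complex between 50 nM HP1-beta and 50 nM biotinylated H3K9me3 peptide was read by AlphaScreen. Buffer was PBS pH 7.4 with 0.01% Tween-20. Incubations ran 30 min at room temperature, with 10 ug/mL donor/acceptor beads.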
# * hit, by the source's call; ? = inconclusive; nt = not tested or not shown; ! = not active in a repeat; [ ] = dose if it differs, or a comment. The list is not random: actives were taken first. Their share in the collection is about 8.7%. Calls follow the shape of the dose curve; as a rule, active = well fitted curve in the direction sought with a large enough effect; inconclusive = small, poorly fitted or top-dose-only effect, or another doubt; inactive = no such curve, though single readings can be large; an effect the other way counts as inactive or inconclusive. Potency is read from the fitted curve at half-maximal effect.
SMILES,G9a inh,BAZ2B block,JMJD2A Tudor inh,ALOX12 inh,Sfp PPTase inh,HP1b chromo inh
CCOC(=O)CCCCC(=O)c1[nH]c(=O)[nH]c1CN1CCOCC1,?,16µM*,35µM*,-5%,8%,-37%
S=c1[nH]ncn1/N=C/c1ccc(N2CCOCC2)cc1,1.8µM*,-2%,2.8µM*,?,?,35%
Cc1cc(C)n(-c2nc3sc4c(c3c(=O)[nH]2)CCCC4)n1,36%[59 µM],7%,nt,nt,26%,nt
O=C(CCc1nc2ccccc2s1)NCCc1cccc(F)c1,nt,nt,nt,-7%,nt,nt
COc1ccc(C(=O)N[C@@H]2CCC[C@@H]2C(=O)NCc2cccc(F)c2)cn1,nt,nt,nt,3%,nt,nt
COc1cccc(-c2nc3ccccc3c(=O)n2NC(=O)c2ccc(Cl)c(Cl)c2)c1,nt,nt,nt,-23%,nt,nt
COCC(=O)NC1CCC12CCN(Cc1ccc(F)cc1F)CC2 (stereo unspecified),nt,nt,nt,15%,nt,nt
O=C(Nc1ccncc1)C1CCN(C(=O)c2ccc3ccccc3n2)CC1,nt,nt,nt,8%,nt,nt
O=C(Nc1ccc(F)cc1)N1CCC(O)(c2csc(CN3CCN(c4ccccn4)CC3)n2)CC1,nt,nt,nt,12%,nt,nt
O=C(O)c1oc2ccccc2c1-n1cccc1,?,4%,79µM*,-13%,-2%,-4%
CCCCn1ccnc1C1CCCN(C(=O)c2ncc(F)cc2F)C1 (stereo unspecified),nt,nt,nt,47%,nt,nt
COc1cc(C(=S)N2CCOCC2)ccc1OC(=O)/C=C/c1ccco1,?,nt,-26%,-4%,56µM*,21%
N#CC1=C2SCN(C3CCCCC3)CN2C(=O)CC1c1ccc(Cl)cc1 (stereo unspecified),2µM*,nt,16µM*,?,nt,?
C(=N/N=C\c1ccccn1)/c1ccccn1,nt,nt,nt,-15%,nt,nt
CCOC(=O)c1c(NC(=O)Cc2cccs2)sc2c1CCCC2,12%,17%,13%,1%,32µM*,65%
COc1ccc(/C=N/Nc2nc(-c3cccc(S(=O)(=O)N4CCCC4)c3)cs2)cc1OC,13µM*,-32%,-28%,-4%,-17%,18%
Oc1ccc(Br)cc1/C=N/n1c(-c2ccccc2)n[nH]c1=S,nt,?,?,?,56µM*,-14%
O=C(NCCCN1CCc2ccccc2C1)Nc1ccc(Cl)cc1,71µM*,0%,-28%,?,7%,14%
O=C(O)CC1S/C(=N/N=C/c2ccc(-c3ccccc3[N+](=O)[O-])o2)NC1=O (stereo unspecified),-42%[2.33 µM],50µM*,?,0%,22µM*,4%
O=C(NC[C@H]1O[C@H](Cc2cc(-c3ccc(F)cc3)on2)CC[C@@H]1O)c1ccncc1,nt,nt,nt,6%[176 µM],nt,nt
COc1ccc(CNc2ccc3c(c2)nc(C)n3C)cc1OC,40µM*,-20%,-14%,-23%,28%,15%
N#Cc1ccc(OCC(=O)Nc2cc(S(=O)(=O)N3CCOCC3)ccc2N2CCCC2)cc1,nt,nt,-8%,24%,nt,34%
O=C(CSc1ccc2nnc(-c3ccc(F)cc3)n2n1)NCC1CCCO1 (stereo unspecified),20µM*,3%,-30%,nt,-6%,13%
Cc1cc(C)cc(N=C2NC(=O)/C(=C/c3cccs3)S2)c1,?,-28%,-31%,?,-2%,2%
O=C(NCc1ccccc1F)C12CC3CC(CC(C3)C1)C2,nt,nt,-13%,116%,nt,15%
SMILES,G9a inh,BAZ2B block,JMJD2A Tudor inh,ALOX12 inh,Sfp PPTase inh,HP1b chromo inh
Cc1noc(C)c1CC(=O)NCCc1noc(-c2ccccc2)n1,nt,nt,nt,29%,nt,nt
N#C/C(=C\c1ccc(N2CCOCC2)cc1)c1ccccc1,5%[59 µM],-5%,-30%,3%,-19%,-1%
NC(=O)COC(=O)/C=C/c1ccccc1[N+](=O)[O-],-5%,-29%,-29%,0%,32%,-7%
Fc1ccccc1-c1nnc(SCCc2ccncc2)n1C1CC1,nt,nt,nt,6%,nt,nt
O=C(/C=C/c1ccco1)NC(=S)Nc1ccc(Cl)cn1,40µM*,?,-30%,35µM*,-20%,8%
Clc1ccccc1C1Cn2nnc(-c3noc(-c4cc(C5CC5)[nH]n4)n3)c2CO1 (stereo unspecified),nt,nt,nt,-8%,nt,nt
Cc1cc(C2=NNC(=Nc3ccc(S(=O)(=O)N4CCOCC4)cc3)SC2)c(C)n1C,32µM*,-28%,?,?,13µM*,-22%
Cc1[nH]c2ccccc2c1C(=O)C(C)Sc1nnnn1C1CCCCC1 (stereo unspecified),nt,nt,nt,-12%,nt,nt
COC1CN(c2cccc(F)c2)C12CCN(C(=O)C1CCCCC1)CC2 (stereo unspecified),nt,nt,nt,24%,nt,nt
O=C(Nc1cc(Cl)ccc1N1CCOCC1)c1ccc(Br)o1,25µM*,?,-3%,nt,-6%,22%
COCCCN1C(=O)C(O)=C(C(=O)c2ccc(C)o2)C1c1cccc(Br)c1 (stereo unspecified),-35%[59 µM],-34%,89µM*,?,19%,27%
CC(OC(=O)c1cc(O)c2ccccc2c1O)C(=O)Nc1ccc(C(N)=O)cc1 (stereo unspecified),7.1µM*,?,?,?,nt,?
C=CC[n+]1c(-c2ccc(OC)c(OC)c2)csc1NNC(=O)Nc1ccccc1,?,32µM*,?,-10%,-28%,?
CCCCN1C(=O)C(CC(=O)NC(C)C)Sc2ncccc21 (stereo unspecified),nt,nt,nt,4%,nt,nt
Cc1ccc(C2=NC3(CCN(C(=O)CCc4ccccc4)CC3)ON2)cc1,nt,nt,nt,-3%,nt,nt
NC(=S)Nc1cccc(F)c1,?,-10%,-2%,-14%,8%,15%
CCN(C(=O)Cn1nnc2sc(-c3ccccc3)cc2c1=O)c1cccc(C)c1,4.5µM*,-37%,?,?,nt,-18%
COCCCNCCCCSc1ccc(Cl)cc1,3.5µM*,?,10µM*,?,-8%,?
O=C(COc1ccc2ccc(=O)oc2c1)Nc1ccc(F)c(F)c1F,nt,nt,nt,-1%,nt,nt
COc1ccc(C(C)=O)cc1COC(=O)CNC(=O)c1ccc(F)cc1,-15%[59 µM],-1%,1%,-12%,2%,30%
COc1cc([N+](=O)[O-])ccc1NC(=S)NNC(=O)c1ccc2c(c1)OCO2,8.9µM*,?,50µM*,251%,-15%,?
O=C(CSc1nnc(CNc2ccc(F)cc2)n1Cc1ccco1)N1CCOCC1,?,9%,-8%[57.1 µM],0%,-10%,54%
Cc1nc(C)c(C(=O)NNS(=O)(=O)c2ccc([N+](=O)[O-])cc2)s1,7.9µM*,-3%,2µM*,?,-5%,6%
O=[N+]([O-])c1ccc(-c2csc3[n+]2CCS3)cc1,35µM*,1%,-14%,?,11µM*,17%
Cc1cc(CNC(=O)[C@@H]2CCC[C@@H](NC(=O)C(C)(C)C)CN(C)C(=O)C2)no1,nt,nt,nt,69%[176 µM],nt,nt

# Screening results deposited in PubChem by National Center for Advancing Translational Sciences (NCATS).
